Measured values: the supplement of paper PMC8728848
About 410 targets per protein were measured; listed, in parts, are those with the strongest signals and a random draw of the rest.

Key:
Assay in all cases: glycan array binding signal (z-score within array); higher = stronger binding
Conditions in all cases: glycan notation: IUPAC condensed, linker removed
Fuc(a1-2)Gal(b1-3)GalNAc = biological target: Fuc(a1-2)Gal(b1-3)GalNAc
How it was run: (§1)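 The Consortium for Functional Glycomics database supplied 3228 glycan arrays, of which those lacking an available protein sequence were dropped. The binding signal, a within-array Z-score, was averaged across arrays of the same protein sequence and across linkers. Negative scores can be read as non-binding.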

[1] = biological target: Fuc(a1-2)Gal(b1-3)GalNAc(b1-4)[Neu5Ac(a2-3)]Gal(b1-4)Glc
How it was run: as §1

[2] = biological target: Fuc(a1-2)Gal(b1-4)[Fuc(a1-3)]GlcNAc
How it was run: as §1

[3] = biological target: Fuc(a1-2)Gal(b1-4)[Fuc(a1-3)]GlcNAc(b1-3)Gal(b1-4)[Fuc(a1-3)]GlcNAc
How it was run: as §1

[4] = biological target: Fuc(a1-2)Gal(b1-4)[Fuc(a1-3)]GlcNAc(b1-3)Gal(b1-4)[Fuc(a1-3)]GlcNAc(b1-3)Gal(b1-4)[Fuc(a1-3)]GlcNAc
How it was run: as §1

Fuc(b1-3)GlcNAc = biological target: Fuc(b1-3)GlcNAc
How it was run: as §1

Gal(a1-3)Gal = biological target: Gal(a1-3)Gal
How it was run: as §1

Gal(b1-4)Glc6S = biological target: Gal(b1-4)Glc6S
How it was run: as §1

Gal3S(b1-4)GlcNAc6S = biological target: Gal3S(b1-4)GlcNAc6S
How it was run: as §1

Gal3S6S(b1-4)GlcNAc = biological target: Gal3S6S(b1-4)GlcNAc
How it was run: as §1

Gal3S6S(b1-4)GlcNAc6S = biological target: Gal3S6S(b1-4)GlcNAc6S
How it was run: as §1

Gal6S(b1-4)Glc6S = biological target: Gal6S(b1-4)Glc6S
How it was run: as §1

GalNAc(a1-3)GalNAc = biological target: GalNAc(a1-3)GalNAc
How it was run: as §1

GalNAc(b1-4)GlcNAc = biological target: GalNAc(b1-4)GlcNAc
How it was run: as §1

[5] = biological target: Neu5Ac(a2-3)Gal(b1-3)GlcNAc
How it was run: as §1

Neu5Ac(a2-3)GalNAc = biological target: Neu5Ac(a2-3)GalNAc
How it was run: as §1

[6] = biological target: Neu5Gc(a2-3)Gal(b1-4)[Fuc(a1-3)]GlcNAc
How it was run: as §1

B1: MIG/CXCL9 (Homo sapiens) (protein)
chain: TPVVRKGRCSCISTNQGTIHLQSLKDLKQFAPSPSCEKIEIIIATLKNGVQTCLNPDSADVKELIKKTEKQVSQKKKQKNGKKHQKKKVLKVRKSQRSRQKKTT
Fuc(a1-2)Gal(b1-3)GalNAc
  glycan array binding signal (z-score): -0.29
[1]
  glycan array binding signal (z-score): -0.193
[2]
  glycan array binding signal (z-score): -0.26
[3]
  glycan array binding signal (z-score): -0.383
[4]
  glycan array binding signal (z-score): -0.37
Fuc(b1-3)GlcNAc
  glycan array binding signal (z-score): -0.209
Gal(a1-3)Gal
  glycan array binding signal (z-score): -0.114
Gal(b1-4)Glc6S
  glycan array binding signal (z-score): 0.015
Gal3S(b1-4)GlcNAc6S
  glycan array binding signal (z-score): 2.28
Gal3S6S(b1-4)GlcNAc
  glycan array binding signal (z-score): 2.35
Gal3S6S(b1-4)GlcNAc6S
  glycan array binding signal (z-score): 5.28
Gal6S(b1-4)Glc6S
  glycan array binding signal (z-score): 2.35
GalNAc(a1-3)GalNAc
  glycan array binding signal (z-score): 0.274
GalNAc(b1-4)GlcNAc
  glycan array binding signal (z-score): -0.358
[5]
  glycan array binding signal (z-score): -0.037
Neu5Ac(a2-3)GalNAc
  glycan array binding signal (z-score): -0.254
[6]
  glycan array binding signal (z-score): -0.288
